# Compound activity: PubChem BioAssay, National Center for Advancing Translational Sciences (NCATS)
# In the library only some 12% were active in any assay of this set; here they are far more common.
# L3MBTL1 inh = blocks human L3MBTL1; AlphaScreen L3MBTL1–H3K9me1 peptide binding; Potency, µM (titrated, usually from 57.1 µM), inactives show at the highest dose activity, negative = inhibition, usual class: inhibitors; hit rate 0.66% among 230,000; AID 485360; further: on the % scale 0 is the no-effect control and ±100 the full control effect; nearly all actives have a fitted effect of over 60% in size
#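 AlphaScreen assay: L3MBTL1 (50 nM final) was preincubated 30 min at room temperature with biotinylated H3(1-15)K9me1 peptide (75 nM final), then 30 min with library compounds; streptavidin donor and nickel chelate acceptor beads (10 ug/mL final) added, 30 min dark.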
# JMJD2A Tudor inh = inhibitors of human JMJD2A Tudor domain | hit rate 4.4% among 390,000 | AlphaScreen JMJD2A-Tudor / H3K4me3 peptide binding | Potency, µM (top dose mostly 114 µM), without a hit: at the top dose activity change, negative = inhibition, most hits filed as inhibitors | O75164; further: on the % scale 0 is the no-effect control and ±100 the full control effect; nearly all actives have a fitted effect of over 50% in size
# BAZ2B block = blocks human BAZ2B | AlphaScreen BAZ2B-H3K14Ac peptide displacement | Potency, µM (series often up to 114 µM), for inactives: top-dose activity change, negative = inhibition, most hits filed as inhibitors | hit rate 4.4% among 360,000 | AID 504333; further: on the % scale 0 is the no-effect control and ±100 the full control effect; nearly all actives have a fitted effect of over 60% in size
#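 AlphaScreen displacement: compounds (up to 110uM) incubated 30 min at room temperature with a preformed 50 nM BAZ2B/50 nM biotinylated H3K14Ac peptide complex in PBS pH 7.4 with Tween-20. Donor and acceptor beads at 10 ug/mL final added, 20 min light-protected before reading.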
# G9a block = G9a (human) methyltransferase inhibition. Q96KQ7. hit rate 8.8% among 350,000. Potency, µM (doses to about 102 µM), inactives show at the highest dose activity, negative = inhibition, hits mostly inhibitors. AID 504332. G9a H3K9 monomethylation, AlphaScreen, 2 h; further: on the % scale 0 is the no-effect control and ±100 the full control effect; nearly all actives have a fitted effect of over 75% in size
# Target sequence (Q96KQ7 913-1193 limits assumed): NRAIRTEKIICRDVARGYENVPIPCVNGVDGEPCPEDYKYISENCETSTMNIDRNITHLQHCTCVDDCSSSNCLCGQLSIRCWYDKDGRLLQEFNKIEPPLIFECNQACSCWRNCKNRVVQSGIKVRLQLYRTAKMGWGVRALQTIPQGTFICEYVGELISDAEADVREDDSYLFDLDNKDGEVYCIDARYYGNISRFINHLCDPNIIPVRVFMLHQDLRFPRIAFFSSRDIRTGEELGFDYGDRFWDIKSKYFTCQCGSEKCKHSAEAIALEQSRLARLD
#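 Signal arises when biotinylated H3K9 peptide, once monomethylated, bridges streptavidin donor and antibody-captured acceptor beads. Enzyme at 20 nM was preincubated 15 min with test compounds; peptide 500 nM and SAM 20 uM then reacted for 2 h.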
# Sfp PPTase inh = blocks B. subtilis Sfp PPTase activity | Potency, µM, without a hit: largest response in the series, negative = inhibition, most hits filed as inhibitors | Q9F4F7 | Biochemical Sfp PPTase activity, qHTS | hit rate 3.5% among 310,000;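 further: the enzyme is Sfp with the accession as filed and its product quenches rhodamine fluorescence; 0% = enzyme reaction without inhibitor and -100% = no enzyme wells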
#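 With Hepes-Na pH 7.6 buffer containing 10 mM MgCl2, Sfp (15 nM) modified BHQ-2-YbbR (12.5 uM) using rhodamine-CoA (5 uM). Two reads 30 minutes apart at 525/598 nm yielded each well's rate.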
# HP1b binding inh = inhibitors of HP1-beta chromodomain binding to methylated histone tails. P83916. AlphaScreen HP1-beta / biotin-H3K9me3 peptide binding. Potency, µM (titrated, usually from 114 µM), for inactives: top-dose activity change, negative = inhibition, hits mostly inhibitors. hit rate 0.56% among 390,000; further: nearly all actives have a fitted effect of over 70% in size
# Target sequence (P83916 whole entry, looked up): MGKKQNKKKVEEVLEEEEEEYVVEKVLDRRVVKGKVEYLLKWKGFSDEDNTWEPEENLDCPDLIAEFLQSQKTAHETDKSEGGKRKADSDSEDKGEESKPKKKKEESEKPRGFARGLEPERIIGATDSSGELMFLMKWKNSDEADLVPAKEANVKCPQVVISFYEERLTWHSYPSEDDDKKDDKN
#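 AlphaScreen: HP1-beta (50 nM) preformed 30 min with biotin-H3(1-18)K9me3 peptide (50 nM) in PBS pH 7.4, 0.01% Tween-20. Compound added for 30 min at RT, then streptavidin donor/nickel chelate acceptor beads (10 ug/mL) for 30 min.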
# Active calls of the source: *; u = inconclusive; x = no result shown; ! = not active in a repeat; [ ] = dose if it differs, or a comment. The call rests on the fitted dose curve; in most records, active means well fitted curve in the direction sought with a large enough effect; inconclusive means small, poorly fitted or top-dose-only effect, or another doubt; inactive means no such curve, though single readings can be large; an effect the other way counts as inactive or inconclusive. Potency means the concentration at half of the fitted maximal effect.
SMILES,L3MBTL1 inh,JMJD2A Tudor inh,BAZ2B block,G9a block,Sfp PPTase inh,HP1b binding inh
CC1(C)CCC2=C(O1)c1ccccc1C(=O)C2=O,x,x,x,14µM*!,63µM*!,x
Cc1cc(C)c(S(=O)(=O)NCC(c2ccco2)N2CCOCC2)c(C)c1 (stereo not given),x,-10%,-13%,-20%[59 µM],x,24%
COc1ccc(/C=C2\CCC(C3CCCC3)C2=O)c(OC)c1OC (stereo not given),x,7%,0%,-4%[2.33 µM],-4%,31%
Cn1cccc1Cc1nnc(SCC(=O)Nc2ccccc2)n1-c1ccc(F)cc1,-4%,u,u,45µM*,-17%,36%
COCCn1c(=S)[nH]c2ccccc21,x,-11%[57.1 µM],-37%,40µM*,-6%,42%
O=C(O)c1cc(S(=O)(=O)Nc2ccccc2Cc2ccccc2)ccc1Cl,x,-14%,-1%,-16%,30%,17%
Cc1ccccc1NS(=O)(=O)c1ccc(F)cc1,x,-8%,2%,7%[59 µM],22%,37%
C/C(=N/NC(=O)CNC(=O)c1ccccn1)c1cccc([N+](=O)[O-])c1,-2%,0%,u,18µM*,-21%,24%
CCCNC(=O)c1ccc(C2SCC(=O)N2CCc2ccccc2)cc1 (stereo not given),0%,-16%,2%,45µM*,-1%,18%
CC(C)C(NC(=O)C(CC(=O)O)NC(=O)C(CCCCN)NC(=O)C(N)CCCN=C(N)N)C(=O)NC(Cc1ccc(O)cc1)C(=O)O (stereo not given),x,x,x,10%[12.7 µM],12%,x
O=C(NCc1ccco1)c1csc(Nc2ccccc2Cl)n1,-12%,-35%,u,32µM*,28µM*,1%
CN(C)S(=O)(=O)c1ccc2c(c1)N(CC(=O)N1CCC(C(N)=O)CC1)CCS2,x,-15%,-1%,0%[59 µM],x,12%[57 µM]
CCC(CC)C(=O)NCc1ccc2c(c1)cc(C)n2C,-4%,-19%,-26%,7%[12.7 µM],14%,42%
Cc1nc2ccccc2c(=O)n1CCN1CCOCC1,x,-5%,15%,5%[59 µM],-6%,19%
O=C(CSc1nc2c([nH]c3ccccc32)c(=O)n1-c1cccc(Cl)c1)c1ccccc1,x,-1%,1%,14%[59 µM],x,29%[57 µM]
CC(=O)Nc1ccc(-c2csc(NCc3ccco3)n2)cc1,13%,u,-33%,10µM*,15%,-28%
O=S(=O)(c1ccc(Cl)cc1)c1ccccn1,-1%,-11%,9%,15%,-11%,17%
CCc1nn(CC(=O)Nc2c(C)cccc2C)c(=O)c2cc3sccc3n12,x,-10%,2%,-8%[59 µM],x,25%
CCN(CC)S(=O)(=O)c1ccc(Cl)c(C(=O)Nc2ccc(Cl)cc2[N+](=O)[O-])c1,u,u,u,8.9µM*,13%,u
CN(C)c1ccc(CNC(=O)c2ccc(NC(=O)N3CCCCc4ccccc43)cc2)cc1,x,35µM*,28µM*,u,x,9%
CN(C(=O)c1cccc(N2C(=O)C3CC=CCC3C2=O)c1)C1CCCCC1 (stereo not given),-10%,-19%,-10%,50µM*,-11%,13%
Cc1cc2c(cc(C(=O)N3CCC(C(=O)N4CCCC4)CC3)n2Cc2c(F)cccc2Cl)o1,x,56µM*,u,50µM*,50µM*,-23%
Fc1ccc2c(c1)-c1nc(-c3ccccc3)cc(-c3ccccc3)c1CO2,x,26%,-28%,0%[59 µM],x,67%
CC#CCN1c2ccccc2[C@]23C[C@@H](C(=O)OC)N(C(=O)CC(C)C)C2=NC(C(=O)OC)=C(C(=O)OC)[C@H]13,x,x,x,x,29%,x
Cc1ccc(N2C(=O)CS(=O)(=O)CC2=O)cc1,3%,-6%,-18%,32µM*,7%,63%
CCOc1ccc(-n2ccnc2SCC(=O)Nc2nc3ccc(C)cc3s2)cc1,x,-25%,-22%,0%[59 µM],x,21%[57 µM]
O=C(c1cccc2ccccc12)N1CCCCC1,x,-10%,-11%,10%,9%,24%
COc1ccccc1NC(=O)C1=C(C)Nc2nc3ccccc3n2C1c1cccc(Br)c1 (stereo not given),x,-20%,-19%,u,x,22%
